± gives the standard deviation of the averaged measurements. Over roughly 4,100 sequences, “relative kcat/Km (krel) vs genomic leader AAAGAU” has its median near 1.7; the highest 2% begin near 6.5. The list comes from a sample in which the highest values are over-represented; it also holds similar and randomly drawn sequences.
Target: T1, E. coli RNase P holoenzyme (M1 P RNA + rnpA protein) (UniProt P0A7Y8)
T1 sequence: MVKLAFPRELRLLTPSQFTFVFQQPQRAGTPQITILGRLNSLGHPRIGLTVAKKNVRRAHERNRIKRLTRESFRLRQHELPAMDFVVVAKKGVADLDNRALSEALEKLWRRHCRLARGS
Assay: relative kcat/Km (krel) vs genomic leader AAAGAU (relative (reference leader = 1)); higher = faster RNase P cleavage
Method: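 HTS-Kin: a pool of ptRNA-Met (21C construct) with all 4096 combinations of 5' leader nucleotides N(-6) to N(-1) was processed in vitro by E. coli RNase P (P RNA + rnpA/C5 protein) under multiple-turnover conditions at 37 C, pH 8, 17.5 mM MgCl2. Residual substrate was Illumina-sequenced at several fractions reacted, and relative kcat/Km (krel) was computed by internal competition kinetics, calibrated to the genomic leader (AAAGAU = 1). The listed hexamer is the varied N(-6)..N(-1) leader (DNA letters), and it sits between a fixed 5' stem-loop flank (GCAUGCACGAAAGUGCGUGCUAUGAA) and the mature tRNA-Met starting GGCUACGUAGCUCAGUUGG. Two technical replicates are averaged.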

[1] = fraction of substrate reacted: ~9-10% (9.79% repeat 1, 9.1% repeat 2)
[2] = fraction of substrate reacted: ~13-16% (15.68% repeat 1, 13.17% repeat 2)
[3] = fraction of substrate reacted: ~26-29% (28.66% repeat 1, 26.4% repeat 2)

| Sequence | relative kcat/Km [1] | relative kcat/Km [2] | relative kcat/Km [3] |
| --- | --- | --- | --- |
| ACCCGA | 3.55 ± 0.39 | 4.06 ± 0.66 | 5.44 ± 1.5 |
| GCGAAA | 2.4 ± 0.62 | 1.36 ± 0.072 | 2.16 ± 0.076 |
| AAGGGA | – | – | 1.11 ± 0.65 |
| GCCCGG | 0.406 ± 0.099 | – | 0.437 ± 0.31 |
| TACACG | 2.67 ± 2.1 | 2.37 ± 0.74 | 3.55 ± 0.64 |
| ATTCCT | 1.97 ± 0.65 | 2.19 ± 0.27 | 2.93 ± 1.1 |
| ACAACT | – | – | 1.07 ± 0.15 |
| CCCGAA | 2.83 ± 1.5 | 4.35 ± 1.8 | 6.76 ± 2.5 |
| GCCATT | 1.91 ± 0.79 | 2.36 ± 0.9 | 4.74 ± 1.7 |
| TTCGTA | 3.36 ± 1.3 | 4.26 ± 0.22 | 6.35 ± 2.4 |
| AGCTAT | 4.03 ± 1.8 | 3.39 ± 1.1 | 5.23 ± 1.9 |
| AGTAAT | 2.83 ± 0.62 | 3.38 ± 0.27 | 5.07 ± 2.3 |
| GCGAGA | 1.04 ± 0.47 | – | 1.63 ± 0.017 |
| TGTAGG | – | 0.426 ± 0.27 | 1.61 ± 0.48 |
| AGGGGG | – | – | 1.11 ± 1 |
| AAGATT | 1.89 ± 0.21 | 1.82 ± 0.21 | 2.06 ± 0.8 |
| TTTGGG | – | – | 1.56 ± 1.5 |
| CACCTA | 2.32 ± 0.25 | 2.44 ± 0.4 | 3.68 ± 1.3 |
| TGTTGC | 2.72 ± 0.32 | 2.95 ± 0.082 | 4.88 ± 1.9 |
| CACACT | 2.56 ± 0.39 | 3.16 ± 0.72 | 4.82 ± 1.5 |
| TACTAT | 4.15 ± 0.89 | 6.07 ± 1.3 | 9 ± 3.9 |
| CGATAT | 3.51 ± 0.4 | 5.17 ± 2.6 | 6.68 ± 3 |
| GATTAG | 2.16 ± 2.1 | 2.42 ± 0.093 | 3.68 ± 1.1 |
| GTCTTA | 4.14 ± 1.1 | 5.78 ± 0.74 | 7.65 ± 2.9 |
| CTCTTG | 2.31 ± 1.9 | 1.64 ± 0.35 | 3.11 ± 0.5 |
| CGGACC | 0.889 ± 0.39 | 0.714 ± 0.41 | 0.577 ± 0.38 |

| Sequence | relative kcat/Km [1] | relative kcat/Km [2] | relative kcat/Km [3] |
| --- | --- | --- | --- |
| TACGTA | 2.14 ± 0.53 | 2.47 ± 0.38 | 3.67 ± 1.2 |
| ACGAAA | 1.79 ± 0.39 | 1.66 ± 0.37 | 2.72 ± 1.1 |
| ATCACT | 3 ± 0.43 | 3.58 ± 1.1 | 4.98 ± 2 |
| CTTATT | 2.42 ± 1 | 2.76 ± 0.34 | 3.73 ± 1.6 |
| TTCGCT | 2.88 ± 1.4 | 3.06 ± 0.21 | 4.56 ± 1.4 |
| TCGTAA | 3.3 ± 0.9 | 3.79 ± 0.62 | 6.16 ± 2.7 |
| GGAGAG | – | – | 1.19 ± 0.14 |
| CCTTTA | 1.51 ± 0.63 | 1.47 ± 0.27 | 2.25 ± 0.99 |
| TCCCGA | 3.95 ± 1.4 | 4.81 ± 0.41 | 7.64 ± 2.3 |
| AATGTT | 0.792 ± 0.16 | 0.821 ± 0.55 | 1.29 ± 0.62 |
| CGCCAA | 2.95 ± 0.91 | 3.15 ± 0.75 | 5.09 ± 1.8 |
| GCCTTA | 2.94 ± 1.2 | 3.35 ± 0.54 | 5.21 ± 1.5 |
| ATGTTG | – | – | 0.642 ± 0.16 |
| GTTCAA | 2.59 ± 1.7 | 3.08 ± 0.83 | 4.21 ± 1.5 |
| TGCCAA | 3.18 ± 1.1 | 2.55 ± 0.62 | 4.09 ± 1 |
| GCCCAC | 3.04 ± 0.041 | 4.04 ± 1.6 | 5.93 ± 2.8 |
| CTCGGA | – | – | 0.671 ± 0.41 |
| TTCTCT | 4.43 ± 1.1 | 6.17 ± 1.4 | 8.57 ± 3.4 |
| ACAGTG | – | – | 0.981 ± 0.72 |
| CCCCAT | 1.7 ± 1.5 | 3.312 ± 0.011 | 4.95 ± 1.3 |
| TCCCGT | – | – | 1.86 ± 0.041 |
| AGCTGG | – | 0.38 ± 0.056 | 0.572 ± 0.15 |
| GCGAAT | 0.964 ± 0.25 | 1.54 ± 0.49 | 2.09 ± 0.45 |
| TTTTAT | 4.55 ± 1.4 | 5.6 ± 0.89 | 8.5 ± 3.9 |
| CCAGAC | 2.22 ± 0.29 | 2.1 ± 1.1 | 3.22 ± 0.77 |
| ACCCGT | 1.55 ± 1.5 | 1.9 ± 1.9 | 1.96 ± 1.4 |

| Sequence | relative kcat/Km [1] | relative kcat/Km [2] | relative kcat/Km [3] |
| --- | --- | --- | --- |
| TAAAGG | – | – | 0.833 ± 0.34 |
| GGCCGA | 1.949 ± 0.015 | 2.42 ± 0.35 | 3.95 ± 1.3 |
| ATCCAC | 4.03 ± 1.7 | 4.47 ± 0.19 | 6.76 ± 2.2 |
| GGGCTT | – | – | 0.481 ± 0.22 |
| CTACAC | 2.87 ± 1.7 | 3 ± 0.59 | 4.74 ± 1.4 |
| TTCTAA | 5.69 ± 2.2 | 7.17 ± 1.2 | 10.6 ± 4.1 |
| CCCTGC | 2.87 ± 1.4 | 3.39 ± 0.2 | 5.06 ± 1.6 |
| CAGAGT | – | – | 0.537 ± 0.3 |
| GACTTC | 3.65 ± 0.53 | 4.38 ± 2.1 | 6.22 ± 3.3 |
| AACAAA | 3.32 ± 2.3 | 3.9 ± 0.11 | 5.24 ± 1.1 |
| TTCGCC | 4.66 ± 1.2 | 6.09 ± 1.6 | 9.48 ± 3.8 |
| TCCAAC | 3.85 ± 2 | 4.11 ± 0.11 | 5.77 ± 1.9 |
| CCTCAC | 2.54 ± 0.75 | 3.07 ± 0.55 | 4.22 ± 1.2 |
| ATAACA | 0.435 ± 0.37 | 0.897 ± 0.17 | 1.43 ± 0.58 |
| CTCTGT | 0.825 ± 0.31 | 1.81 ± 1.4 | 2.05 ± 1.6 |
| CACTGA | 2.94 ± 1.2 | 3.71 ± 0.65 | 5.8 ± 1.7 |
| GGAGCC | 1.22 ± 0.046 | 0.902 ± 0.094 | 1.3 ± 0.38 |
| TCCATT | 4.11 ± 1.2 | 4.85 ± 1.2 | 7.33 ± 3.2 |
| GGCATC | 1.73 ± 0.36 | 2.09 ± 0.48 | 2.42 ± 0.71 |
| CACTAT | 4.78 ± 1.4 | 6.06 ± 2 | 8.37 ± 3.9 |
| CCTACG | – | – | 1.4 ± 0.03 |
| TCCGGA | 1.02 ± 0.16 | 1.33 ± 0.95 | 1.83 ± 1.3 |
| TTCCTT | 4.47 ± 1.3 | 5.24 ± 1.1 | 7.59 ± 3.1 |
| CTTCAG | – | 1.26 ± 0.073 | 2.21 ± 0.1 |
| TGATTA | 2.2 ± 0.59 | 2.91 ± 0.12 | 3.73 ± 1.7 |
| AGAGGG | – | – | 0.989 ± 0.85 |

| Sequence | relative kcat/Km [1] | relative kcat/Km [2] | relative kcat/Km [3] |
| --- | --- | --- | --- |
| TTCCTA | 3.35 ± 1.2 | 4.53 ± 0.46 | 5.89 ± 2.4 |
| CCCCGC | 2.14 ± 1.4 | 2.8 ± 0.83 | 4.54 ± 1.6 |
| TCGTCA | 2.78 ± 1.8 | 2.51 ± 0.12 | 3.63 ± 1.3 |
| TAGTAT | 3.26 ± 0.97 | 4.14 ± 0.84 | 6.5 ± 3.2 |
| GGCACA | 1.43 ± 0.55 | 1.26 ± 0.95 | 2.08 ± 0.64 |
| AGTGTT | 0.435 ± 0.024 | – | 1.34 ± 0.99 |
| GACCAT | 3.62 ± 2.1 | 3.91 ± 0.13 | 5.96 ± 1.9 |
| TGCTGA | 1.907 ± 0.0028 | 1.69 ± 0.5 | 2.71 ± 1 |
| ACAGAT | 0.729 ± 0.034 | 1.48 ± 0.42 | 1.88 ± 0.26 |
| AGCTCA | 2.57 ± 1.9 | 2.16 ± 0.53 | 3.13 ± 1.1 |
| ATTGAA | 2.28 ± 0.51 | 2.44 ± 0.32 | 3.48 ± 1.1 |
| CACCAT | 4.34 ± 1.2 | 4.72 ± 0.96 | 7.01 ± 2.9 |
| CGCTAC | 3.79 ± 0.67 | 4.78 ± 2.6 | 6.76 ± 2.8 |
| CTCAAT | 4.23 ± 0.85 | 5.46 ± 1.7 | 7.66 ± 3.5 |
| TTCTCA | 4.88 ± 2.1 | 5.74 ± 0.87 | 8.21 ± 3.6 |
| CATTGC | 3.51 ± 1.1 | 4.2 ± 0.93 | 5.82 ± 2.3 |
| CTTTAT | 4.88 ± 2 | 5.78 ± 0.63 | 8.16 ± 3.3 |
| TTGCAC | 2.41 ± 1.3 | 2.27 ± 0.05 | 3.33 ± 0.78 |
| TAACTC | 1.62 ± 0.57 | 1.49 ± 0.16 | 2.26 ± 0.86 |
| TTCTAT | 5.38 ± 0.96 | 7.59 ± 1.6 | 10.5 ± 4.7 |
| GTCAGG | 0.667 ± 0.23 | 1.03 ± 0.2 | 2.57 ± 1.1 |
| TTCATT | 4.9 ± 1.8 | 6.77 ± 1.4 | 9.68 ± 4.2 |
| GTATAG | – | 1.79 ± 0.37 | 3.69 ± 0.99 |
